Values joined by “and” are separate entries in the source; they are usually repeats but may differ in a detail not shown here. Identical values can stand only once. Among all 5,500 compounds or so, about 2,000 (36%) were called active. Not shown: some 18% with an inconclusive outcome. Rule as the data show it: active = normalized growth mostly below about 0.91 (no sharp cut-off); inconclusive = no clear call, values can overlap the other calls; inactive = mostly above about 0.92. The list shows a part of the results.
Assay: chemical genetic growth profiling, strain panel (AID 1159580);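 also: tested at 20 µM; growth read once vehicle control cultures reached saturation at 30 °C; 1 = growth at the plate median or of vehicle wells; lower values mean less growth of the strain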
Conditions: S. cerevisiae deletion strains, growth OD

Measured: normalized growth

O=C(O)/C=C(\CC(=O)O)C(=O)O
inactive: locus YAL013W, strain DEP1, hits give low values 0.995 | locus YAL021C, strain ccr4, hits give low values 0.998 | locus YAL026C, strain drs2, hits give low values 1 | locus YAL030W, strain snc1, hits give low values 0.993 | locus YBL061C, strain skt5, hits give low values 0.994 | locus YBR009C, strain hhf1, hits give low values 1 | locus YBR021W, strain FUR4, hits give low values 0.981 | locus YBR023C, strain chs3, hits give low values 0.992 | locus YBR171W, strain sec66, hits give low values 0.989 | locus YBR229C, strain ROT2, hits give low values 0.993 | locus YBR231C, strain swc5, hits give low values 0.998 | locus YBR279W, strain paf1, hits give low values 1.01 | locus YCL011C, strain gbp2, hits give low values 1 | locus YCL016C, strain dcc1, hits give low values 1.01 | locus YCL029C, strain bik1, hits give low values 0.968 | locus YCL061C, strain MRC1, hits give low values 0.987 | locus YCL069W, strain vba3, hits give low values 1 | locus YCR088W, strain abp1, hits give low values 0.99 | locus YDL005C, strain med2, hits give low values 0.98 | locus YDL035C, strain GPR1, hits give low values 1 | locus YDL040C, strain nat1, hits give low values 0.985 | locus YDL074C, strain BRE1, hits give low values 0.998 | locus YDL101C, strain DUN1, hits give low values 1 | locus YDL134C, strain PPH21, hits give low values 1.01 | locus YDL185W, strain tfp1, hits give low values 1 | locus YDL192W, strain arf1, hits give low values 0.997 | locus YDR001C, strain nth1, hits give low values 0.995 | locus YDR069C, strain doa4, hits give low values 1.01 | locus YDR101C, strain arx1, hits give low values 0.991 | locus YDR137W, strain rgp1, hits give low values 1.02 | locus YDR159W, strain sac3, hits give low values 0.96 | locus YDR162C, strain NBP2, hits give low values 1.05 | locus YDR195W, strain ref2 0.969 | locus YDR297W, strain sur2, hits give low values 0.996 | locus YDR318W, strain mcm21, hits give low values 0.981 | locus YDR334W, strain swr1, hits give low values 0.981 | locus YDR335W, strain msn5, hits give low values 0.999 | locus YDR388W, hits give low values 0.973 | locus YDR392W, strain spt3, hits give low values 0.992 | locus YDR502C, strain sam2, hits give low values 0.984 | locus YEL003W, strain gim4, hits give low values 1 | locus YEL037C, strain rad23, hits give low values 0.994 | locus YEL061C, strain CIN8 (second series), hits give low values 1 | locus YEL061C, strain CIN8, hits give low values 0.996 | locus YER015W, strain faa2, hits give low values 0.998 | locus YER016W, strain bim1, hits give low values 0.984 | locus YER110C, hits give low values 0.982 | locus YER111C, strain swi4, hits give low values 0.991 | locus YER155C, strain BEM2 (second series), hits give low values 0.983 | locus YER155C, strain BEM2, hits give low values 0.989 | locus YER167W, strain BCK2, hits give low values 0.978 | locus YFR010W, strain ubp6, hits give low values 0.991 | locus YGL078C, strain dbp3, hits give low values 0.984 | locus YGL086W, strain mad1, hits give low values 0.987 | locus YGL167C, strain pmr1, hits give low values 0.986 | locus YGL173C, strain kem1, hits give low values 0.997 | locus YGL227W, strain vid30, hits give low values 0.98 | locus YGL240W, strain doc1, hits give low values 0.974 | locus YGL248W, strain PDE1, hits give low values 1.03 | locus YGL253W, strain hxk2, hits give low values 1 | locus YGR135W, strain pre9, hits give low values 1.02 | locus YGR252W, strain gcn5, hits give low values 1.03 | locus YHR013C, strain ard1, hits give low values 0.999 | locus YHR027C, strain rpn1, hits give low values 0.993 | locus YHR030C, strain SLT2, hits give low values 0.987 and 1.01 | locus YHR079C, strain IRE1 (second series), hits give low values 0.968 | locus YHR079C, strain IRE1, hits give low values 1.01 | locus YHR094C, strain hxt1, hits give low values 0.968 | locus YHR129C, strain ARP1, hits give low values 1 | locus YHR142W, strain chs7, hits give low values 1.01 | locus YHR200W, strain rpn10, hits give low values 0.991 | locus YIL066C, strain RNR3, hits give low values 1.01 | locus YIL073C, strain SPO22, hits give low values 0.952 | locus YIL125W, strain kgd1, hits give low values 0.979 | locus YIR030C, strain dcg1, hits give low values 0.97 | locus YJL092W, strain hpr5, hits give low values 0.994 | locus YJL095W, strain BCK1 (second series), hits give low values 0.997 | locus YJL095W, strain BCK1, hits give low values 1.05 and 1 | locus YJL115W, strain asf1, hits give low values 0.998 | locus YJL129C, strain trk1, hits give low values 0.996 | locus YJL134W, strain LCB3, hits give low values 0.993 | locus YJL154C, strain vps35, hits give low values 0.994 | locus YJL164C, strain tpk1, hits give low values 1.02 | locus YJL166W, strain qcr8, hits give low values 0.998 | locus YJL168C, strain set2, hits give low values 0.969 | locus YJL187C, strain SWE1 (second series), hits give low values 1.02 | locus YJL187C, strain SWE1, hits give low values 0.997 | locus YJR043C, strain POL32, hits give low values 1 | locus YJR066W, strain TOR1, hits give low values 0.972 | locus YJR075W, strain HOC1, hits give low values 1.03 | locus YKL009W, strain mrt4, hits give low values 0.957 | locus YKL068W, hits give low values 0.981 | locus YKL085W, strain MDH1 (second series), hits give low values 0.989 | locus YKL085W, strain MDH1, hits give low values 0.989 | locus YKL160W, strain elf1, hits give low values 0.993 | locus YKR001C, strain vps1, hits give low values 0.956 | locus YKR026C, strain gcn3, hits give low values 0.993 | locus YKR091W, strain srl3, hits give low values 0.999 | locus YLL001W, strain dnm1, hits give low values 1.01 | locus YLL026W, hits give low values 0.988 | locus YLL041C, strain sdh2, hits give low values 1 | locus YLR027C, strain aat2, hits give low values 0.996 | locus YLR039C, strain RIC1, hits give low values 1.02 | locus YLR058C, strain SHM2, hits give low values 1.01 | locus YLR102C, strain apc9, hits give low values 0.974 | locus YLR113W, strain HOG1, hits give low values 1.01 | locus YLR221C, strain rsa3, hits give low values 0.976 | locus YLR258W, strain gsy2, hits give low values 0.986 | locus YLR262C, strain YPT6 (second series), hits give low values 1.01 | locus YLR262C, strain YPT6, hits give low values 1.02 | locus YLR268W, strain sec22, hits give low values 0.977 | locus YLR320W, strain mms22, hits give low values 0.982 | locus YLR330W, strain CHS5, hits give low values 0.99 | locus YLR342W, strain FKS1 (second series), hits give low values 0.99 | locus YLR342W, strain FKS1, hits give low values 0.987 | locus YLR357W, strain rsc2, hits give low values 0.991 | locus YLR370C, strain arc18, hits give low values 0.997 | locus YLR371W, strain rom2, hits give low values 0.972 | locus YLR384C, strain iki3, hits give low values 0.984 | locus YLR418C, strain cdc73, hits give low values 1.01 | locus YML016C, strain PPZ1, hits give low values 0.986 | locus YML032C, strain rad52, hits give low values 0.986 | locus YML120C, strain ndi1, hits give low values 1 | locus YML124C, strain tub3, hits give low values 0.97 | locus YMR058W, strain fet3, hits give low values 0.997 | locus YMR078C, strain ctf18, hits give low values 0.975 | locus YMR125W, strain sto1, hits give low values 0.997 | locus YMR129W, hits give low values 0.996 | locus YMR205C, strain PFK2, hits give low values 1.01 | locus YMR223W, strain ubp8, hits give low values 0.996 | locus YMR231W, strain pep5, hits give low values 0.967 | locus YMR307W, strain GAS1, hits give low values 1.06 | locus YNL067W, strain RPL9B, hits give low values 1.03 | locus YNL071W, strain lat1, hits give low values 1 | locus YNL128W, strain TEP1, hits give low values 1 | locus YNL153C, strain GIM3, hits give low values 1.04 | locus YNL183C, strain NPR1, hits give low values 0.979 | locus YNL209W, strain ssb2, hits give low values 1 | locus YNL233W, strain BNI4, hits give low values 1.02 | locus YNL248C, strain rpa49, hits give low values 0.995 | locus YNL250W, strain rad50, hits give low values 0.982 | locus YNL271C, strain bni1, hits give low values 0.972 | locus YNL298W, strain CLA4, hits give low values 0.978 | locus YNL307C, strain MCK1, hits give low values 0.982 | locus YNL322C, strain KRE1 (second series), hits give low values 0.99 | locus YNL322C, strain KRE1, hits give low values 0.998 | locus YNR049C, strain mso1, hits give low values 0.992 | locus YNR052C, strain pop2, hits give low values 0.971 | locus YOL006C, strain TOP1, hits give low values 0.969 | locus YOL012C, strain htz1 0.984 | locus YOL147C, strain pex11, hits give low values 0.986 | locus YOR001W, strain rrp6, hits give low values 0.969 | locus YOR061W, strain CKA2, hits give low values 0.988 | locus YOR069W, strain VPS5, hits give low values 0.989 | locus YOR070C, strain gyp1, hits give low values 0.981 | locus YOR080W, strain dia2, hits give low values 0.985 | locus YOR083W, strain WHI5, hits give low values 1.01 | locus YOR106W, strain vam3, hits give low values 1.01 | locus YOR136W, strain idh2, hits give low values 0.98 | locus YOR144C, strain elg1, hits give low values 0.984 | locus YOR184W, strain ser1, hits give low values 0.999 | locus YOR231W, strain MKK1, hits give low values 1.05 | locus YOR265W, strain rbl2, hits give low values 0.995 | locus YOR270C, strain vph1, hits give low values 1.04 | locus YOR290C, strain snf2, hits give low values 0.964 | locus YOR316C, strain cot1, hits give low values 0.97 | locus YPL051W, strain arl3, hits give low values 0.989 | locus YPL055C, strain LGE1, hits give low values 1.03 | locus YPL078C, strain atp4, hits give low values 1 | locus YPL106C, strain sse1, hits give low values 0.997 | locus YPL240C, strain hsp82, hits give low values 0.996 | locus YPL241C, strain CIN2, hits give low values 0.993 | locus YPL256C, strain CLN2, hits give low values 1 | locus YPR119W, strain clb2, hits give low values 0.957 | locus YPR141C, strain kar3, hits give low values 0.975 | locus YPR163C, strain tif3, hits give low values 0.984 | locus YPR167C, strain met16, hits give low values 0.951 | strain wtn01, hits give low values 0.954

Reference: PubChem BioAssay AID1159580 (chemical genetic matrix, 2015)
